Screening results (PubChem)
A selection: hits, their analogues and other compounds. The true share with any hit is near 8.5%.
KDM4E inh: JMJD2E (human) inhibition | B2RXH2 | JMJD2E catalytic domain, FDH-coupled NADH fluorescence (FDH is formaldehyde dehydrogenase) | Potency, µM (doses to about 57.1 µM), for the others: at the highest dose activity change, negative = inhibition, hits mostly inhibitors | hit rate 1.6% among 230,000 | AID 2147;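 also: potency is read from the fitted curve at half-maximal effect; 0% = wells with enzyme and -100% = buffer wells without enzyme; nearly all actives have a fitted effect of over 50% in size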
GoLoco inh red: blocks human Gai1 binding to RGS12 GoLoco peptide, red readout; P63096; Gai1:RGS12 GoLoco peptide FP, rhodamine, 10 min; Potency, µM (highest dose often 61.6 µM), without a hit: top-dose activity, negative = inhibition, usual class: inhibitors; hit rate 0.44% among 230,000; AID 880; active = well fitted inhibition curve with a large enough effect, not every such curve was filed as active; inactive = no such curve, though single readings can be large or run the other way; also: potency is read from the fitted curve at half-maximal effect; nearly all actives have a fitted effect of over 30% in size
ALDH1A1 block: inhibitors of human aldehyde dehydrogenase 1A1. hit rate 7.3% among 220,000. Potency, µM (doses to about 75.3 µM), inactives show at the top dose activity, negative = inhibition, most hits filed as inhibitors. Purified ALDH1A1, NADH fluorescence, propionaldehyde substrate. P00352. AID 1030;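 also: potency is read from the fitted curve at half-maximal effect; plate controls were no enzyme wells and a reference inhibitor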
Target sequence (P00352 whole entry, looked up): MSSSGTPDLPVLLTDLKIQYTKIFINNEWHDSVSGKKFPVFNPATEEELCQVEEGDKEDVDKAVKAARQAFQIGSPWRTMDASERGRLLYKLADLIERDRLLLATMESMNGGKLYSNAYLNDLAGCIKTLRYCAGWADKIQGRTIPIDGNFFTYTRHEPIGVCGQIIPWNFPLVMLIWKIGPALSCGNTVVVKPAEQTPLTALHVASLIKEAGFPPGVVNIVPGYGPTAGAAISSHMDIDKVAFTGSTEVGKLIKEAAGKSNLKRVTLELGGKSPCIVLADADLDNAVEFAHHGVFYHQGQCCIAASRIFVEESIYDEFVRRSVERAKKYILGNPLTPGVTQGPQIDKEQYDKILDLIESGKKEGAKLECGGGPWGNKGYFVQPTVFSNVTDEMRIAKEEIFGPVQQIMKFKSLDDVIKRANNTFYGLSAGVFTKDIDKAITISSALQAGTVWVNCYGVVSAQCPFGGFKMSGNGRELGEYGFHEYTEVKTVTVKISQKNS
Sfp PPTase inh: Sfp phosphopantetheinyl transferase inhibition; Q9F4F7; Biochemical Sfp PPTase activity, qHTS; Potency, µM, for the others: largest response in the series, negative = inhibition, actives largely listed as inhibitors; hit rate 3.5% among 310,000; AID 1490; active = well fitted curve in the direction sought with a large enough effect; inconclusive = small, poorly fitted or top-dose-only effect, or another doubt; inactive = no such curve, though single readings can be large; an effect the other way counts as inactive or inconclusive;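 also: the enzyme is Sfp with the accession as filed and its product quenches rhodamine fluorescence; potency is read from the fitted curve at half-maximal effect; 0% = enzyme reaction without inhibitor and -100% = no enzyme wells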
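Sfp 15 nM + cpd, 15 min RT; start w/ rhodamine-CoA 5 uM, BHQ-2-YbbR 12.5 uM (final); 50 mM Hepes pH 7.6, 10 mM MgCl2, 0.01% NP-40, 0.01% BSA; read 525/598 nm at 0 and 30 min.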
FBPA coupling cs: coupling enzyme interference in Giardia aldolase counter-screen; AID 2472; hit rate 0.67% among 290,000; coupling enzyme system counterscreen, AmpLite Red fluorescence; activity change, negative = inhibition, % at 58.2 µM, hits read low; in the data active = activity change below about -30%
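Coupling enzymes only (glyceraldehyde-3-phosphate) + compound, at 57.5 uM final, 10 min RT; add substrate/coupling/AmpLite Red mix, 20 min RT; fluorescence ex 525/em 598 nm. Actives flag coupling-system interference.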
NPSR antagonist: antagonists of human neuropeptide S receptor cAMP signaling. Q6W5P4. Potency, µM (highest dose often 38.3 µM), without a hit: top-dose activity change, negative = inhibition, actives largely listed as inhibitors. CHO-NPSR cells, cAMP TR-FRET, antagonist mode. hit rate 1% among 220,000; active = well fitted curve in the direction sought with a large enough effect; inconclusive = small, poorly fitted or top-dose-only effect, or another doubt; inactive = no such curve, though single readings can be large; an effect the other way counts as inactive or inconclusive; also: potency is read from the fitted curve at half-maximal effect; nearly all actives have a fitted effect of over 50% in size
* hit, by the source's call; ? = inconclusive; · = not tested or not shown; [ ] = remark or other dose. Unless noted, calls follow the shape of the dose curve; as a rule, active = well fitted inhibition curve with a large enough effect (not every such curve was filed as active); inconclusive = small, poorly fitted or top-dose-only effect, or another doubt; inactive = no such curve, though single readings can be large or run the other way. Unless noted, % is scaled to controls: 0 for no effect and ±100 for the full control effect.

SMILES	KDM4E inh	GoLoco inh red	ALDH1A1 block	Sfp PPTase inh	FBPA coupling cs	NPSR antagonist
O=C(CCS(=O)(=O)Cc1ccccc1)N1CCN(c2ccc([N+](=O)[O-])cc2)CC1	8%	0%	25µM*	15%	1	-4%
COc1ccccc1/C=c1\sc2nc(-c3ccccc3OC)nn2c1=O	9%	0%	6%	-36%	12	-14%[46.1 µM]
COCCNC(C(=O)Nc1ccc([N+](=O)[O-])cc1Br)c1ccccc1 (stereo not given)	-13%	12%	13µM*	-11%	0	-26%
CN(C)c1ccc(C(=O)OCC(=O)Nc2ccc(N3CCOCC3)cc2)cc1	-24%	-8%	13µM*	9%	1	43%
O=C(/C=C/NCC(=O)c1ccccc1)c1ccc(Br)cc1	-10%	-7%	7.9µM*	-29%	-1	7%
CCOC(=O)N1CCN(C(=O)C2CCC(=O)N(Cc3ccc(Cl)cc3)C2)CC1 (stereo not given)	·	·	·	14%	·	·
N=C1CCC(=N)c2c1c(O)c1ccccc1c2O	?	8%	·	?	-32*	8%[7.67 µM]
COC(=O)c1ccc(C(NC(=O)OCc2ccccc2)/C(=C/[C@@H](C)C(=O)NCc2nc3ccccc3s2)c2cccnc2)cc1 (stereo not given in full)	-12%	5%	-7%	15%	-1	·
Cc1[nH][nH]c(=O)c1C(c1ccc(N(C)C)c(Br)c1)c1c(C)[nH][nH]c1=O	-6%	36%	·	-19%	-5	-17%
Cc1ccc(NC(=O)Cn2c(=S)[nH]c3ccccc32)cc1	3%	-3%	10µM*	45µM*	1	4%
COc1cccc(/C=C2\SC(=S)N(C(C(=O)O)c3ccccc3)C2=O)c1OC (stereo not given)	4%	0%	·	79µM*	25	?
N#Cc1ccc(Cl)cc1NC(=O)CSc1nc2nc(-c3cccs3)cc(C(F)(F)F)c2c(=O)[nH]1	?	16%	·	10%	-1	6%
COC(=O)c1ccc(C2NC(C(=O)O)CS2)cc1 (stereo not given)	?	2%	?	56µM*	2	-6%[46.1 µM]
COc1ccc(OC)c(C(=O)NC2CC(C)(C)Cc3c2cnn3-c2ccccc2)c1 (stereo not given)	·	·	·	-12%	-1	·
O=C(Nc1cccn(Cc2c(F)cccc2Cl)c1=O)NC1CCCCC1	?	11%	25µM*	?	-35*	26%
O=c1[nH]c2cc3c(cc2cc1C(c1nnnn1C1CCCC1)N1CCCc2ccccc21)OCCO3 (stereo not given)	-3%	4%	-2%	-21%	-2	2%[46.1 µM]
C/C(=N\NC(N)=S)C1(C)CC2(CC(C)(C)OC2=O)C(=O)O1 (stereo not given)	4%	-1%	·	-15%	4	-2%[7.67 µM]
Cc1ccc2[nH]c(=O)c(CN(CCc3ccccc3)Cc3nnnn3CC3CCCO3)cc2c1 (stereo not given)	?	1%	22µM*	-14%	0	-12%[46.1 µM]
CCOC(=O)N1CCN(c2ccccc2OC)CC1	-5%	4%	0%	9%	-1	2%
O=C(Cc1ccccc1)NCC(=O)OCC(=O)c1ccc([N+](=O)[O-])cc1	10%	7%	1.4µM*	-36%	0	8%
O=C(Cn1cnc2c(nnn2Cc2ccc(Cl)cc2)c1=O)OCc1ccccc1	5%	3%	13µM*	-4%	-4	-11%
CCCCN(C(=O)CSc1nncn1-c1ccccc1OC)c1c(N)n(Cc2ccccc2)c(=O)[nH]c1=O	10%	42%	2.2µM*	13%	1	6%
CCC1SC2=NC(C)=C(C(=O)OC)C(c3ccc(C)cc3)N2C1=O (stereo not given)	-12%	9%	14µM*	12%	-2	-9%[46.1 µM]
O=C(NNS(=O)(=O)c1ccc(Cl)cc1)c1ccc(S(=O)(=O)N2CCCCC2)cc1	-2%	5%	?	-7%	0	-21%
Cc1cccc(Nc2nc(-c3ccc(O)c(O)c3)cs2)n1	·	·	·	-12%	-6	·
SMILES	KDM4E inh	GoLoco inh red	ALDH1A1 block	Sfp PPTase inh	FBPA coupling cs	NPSR antagonist
NC(=O)c1ccc(N=Cc2ccc([N+](=O)[O-])s2)cc1	22µM*	6%	20µM*	-4%	-31*	-33%
O=C(NNC(=S)NC(=O)c1ccccc1[N+](=O)[O-])c1ccccc1[N+](=O)[O-]	-2%	5%	-11%	-2%	-1	-9%[46.1 µM]
CCOC(=O)c1c(NC(=O)COc2cccc3c2CCN(CC)C3=O)sc2c1CCC2	4%	7%	6%	-4%	1	-47%
COc1cc(/C=N/N2C(=O)CSC2=S)cc(Br)c1O	?	304%	?	-6%	-4	-6%
O=C1C2CC=CCC2C(=O)N1c1ccc(N2CCN(c3ccccn3)CC2)c([N+](=O)[O-])c1 (stereo not given)	0%	-6%	18µM*	-9%	2	-13%
CCN=C1S/C(=C\c2ccc(-c3cccc(C(=O)O)c3)o2)C(=O)N1CC	-19%	69%	?	20µM*	5	-19%
CCOC(=O)CSc1nc2c(sc(=S)n2-c2ccc(OCC)cc2)c(=O)[nH]1	0%	-4%	?	-2%	0	-36%
Cc1c(C(=O)c2ccccc2C(=O)O)sc2ccccc12	·	·	·	12%	0	·
O=C(O)c1ccc(NS(=O)(=O)/C=C/c2ccccc2)cc1O	?	-8%	10µM*	-2%	20	19%[46.1 µM]
O=C(CN1CCN(c2ccccn2)CC1)Nc1ccc(OCc2ccccc2)cc1	5%	1%	?	7%	3	-10%[46.1 µM]
Cc1ccc(N(CC(=O)Nc2ccccc2C(=O)NCc2ccco2)S(=O)(=O)c2ccccc2)cc1C	?	14%	?	18%	-3	-21%[46.1 µM]
Cc1c(C(=O)NC(C)C)oc2c1-c1[nH]ncc1CC2	?	4%	?	4%	-39*	5%[46.1 µM]
CC1CCN(CC(CS(=O)(=O)c2ccc([N+](=O)[O-])cc2)N2CCC(C)CC2)CC1 (stereo not given)	5%	3%	·	0%	1	?
O=c1ccc(-c2ccc(S(=O)(=O)Nc3cccc(Br)c3)o2)n[nH]1	·	·	·	8%	8	·
CCOC(=O)c1c(C)n(C)c2ccc(O)c(CN3CCN(C)CC3)c12	-11%	-4%	18µM*	13%	-8	-4%[46.1 µM]
O=C(Nc1scc(-c2ccc(F)cc2)c1C(=O)O)c1ccco1	-27%	3%	1%	-3%	5	-12%[46.1 µM]
Clc1ccc(-c2csc(Nc3ccccc3)[n+]2Cc2ccco2)c(Cl)c1	-2%	1%	18µM*	?	-3	-54%
Cc1c(C)c2cc(Cl)c(OCc3nn[nH]n3)cc2oc1=O	-1%	·	?	79µM*	5	-7%[46.1 µM]
CC1(C)NC(C)(C)c2nonc2/C1=N\O	3%	9%	13µM*	21%	3	8%[46.1 µM]
Clc1ccccc1-c1nccc(NCc2ccccc2)n1	·	3%	?	12%	1	·
Clc1ccccc1-c1nnc2sc(-c3ccc4c(c3)OCO4)nn12	?	14%	?	10µM*	6	?
CC(C)CNC(=O)c1ccccc1SCC(=O)NC12CC3CC(CC(C3)C1)C2	-3%	·	?	16%	3	-12%[46.1 µM]
O=C(O)CC(c1cccc2ccccc12)N1Cc2ccccc2C1=O (stereo not given)	0%	-1%	5%	23%	14	2%
COc1cccc(NC(=O)CSc2nnc(Cc3cccn3C)n2-c2ccc(F)cc2)c1	-11%	4%	14µM*	-15%	0	-12%[46.1 µM]
Cn1c(-c2ccccc2)cnc1NCc1ccc(F)cc1	·	·	·	-32%	-1	·
